Screens from PubChem BioAssay.
Most compounds without a hit are left out; they make up all but 31% or so of the library.
PLAP activator – PLAP enzyme activators, biochemical, luminescence, HTS; purified PLAP enzyme, luminescent substrate read-out; stronger effect = higher value; 1.2% of 96,000 active; activation fold at 20 µM; Alkaline phosphatase, placental type (Homo sapiens), P05187; in the data active = activation fold above about 2
CYP2C19 inh – blockers of cytochrome P450 2C19 activity – biochemical, luminescence, ADME assay, primary screen; P33261; CYP2C19 Supersomes, luciferin-H EGE luminescence, 30 min; inhibition, % at 5 µM; 21% of 96,000 active; AID 778, 2007;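 active = CYP2C19 inhibition above a set limit at 5 µM in the primary screen, cut at about 50% in these data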;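 note: plate controls were negative control wells for no effect and 2.5 mM tranylcypromine positive control for full effect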
CYP2C19 activ – human CYP2C19 activators, primary screen, biochemical, luminescence; Cytochrome P450 2C19 (Homo sapiens), P33261; recombinant CYP2C19, luciferin-H EGE luminescence; stronger effect = higher value; 0 = fully inhibited enzyme, 1 = untreated enzyme; activation factor at 5 µM; 96,000 tested, under 10 active;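 active = activation factor of at least 2 at 5 µM in the primary screen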;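 note: 0 = wells with 2.5 mM tranylcypromine and 1 = vehicle-only wells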
CYP2C9 act – human CYP2C9 activators, primary screen, biochemical, luminescence; 1.4% of 96,000 active; recombinant CYP2C9, luciferin-H conversion; stronger effect = higher value; factor 1 = untreated enzyme, 0 = blocked; Cytochrome P450 2C9 (Homo sapiens), P11712; activation factor at 5 µM;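 active = activation factor of 2 or more for CYP2C9 at a 5 µM dose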;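 note: 0 = sulfaphenazole-blocked wells and 1 = vehicle-only wells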
Target sequence (P11712 whole entry, looked up): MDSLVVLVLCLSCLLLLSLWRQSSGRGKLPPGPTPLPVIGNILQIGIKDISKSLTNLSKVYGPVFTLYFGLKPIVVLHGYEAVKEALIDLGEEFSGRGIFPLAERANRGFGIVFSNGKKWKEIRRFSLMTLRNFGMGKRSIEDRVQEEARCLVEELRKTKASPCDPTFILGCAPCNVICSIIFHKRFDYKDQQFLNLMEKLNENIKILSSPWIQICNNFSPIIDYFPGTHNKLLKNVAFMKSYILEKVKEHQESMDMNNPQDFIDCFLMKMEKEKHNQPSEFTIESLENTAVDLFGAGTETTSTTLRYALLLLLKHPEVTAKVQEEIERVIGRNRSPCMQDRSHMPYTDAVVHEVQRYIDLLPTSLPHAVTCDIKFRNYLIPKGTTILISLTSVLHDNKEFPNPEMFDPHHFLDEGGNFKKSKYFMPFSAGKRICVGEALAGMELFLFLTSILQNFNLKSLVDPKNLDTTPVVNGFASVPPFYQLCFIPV
CYP2C9 inh – blockers of cytochrome P450 2C9 activity – biochemical, luminescence, ADME assay, primary screen; P11712; CYP2C9 Supersomes, luciferin-H conversion; inhibition, % at 5 µM; 20% of 96,000 active; AID 777, 2007;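 active = blocking of liver enzyme CYP2C9 beyond about 50% at 5 µM, limit read from the data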
Numbers without * were called inactive.

SMILES | PLAP activator | CYP2C19 inh | CYP2C19 activ | CYP2C9 act | CYP2C9 inh
Cc1ccc2[nH]c3c(c2c1)CN(C(=O)CN1CCN(c2cccc(C)c2C)CC1)CC3 | 1.8 | 49 | 0.5 | 0.1 | 89*
CCOC(=O)/C(N)=C/c1ncc(C(F)(F)F)cc1Cl | 1 | -2 | 1 | 0.9 | 5
Oc1ccc(C(c2nnnn2C2CCCC2)N2CCc3ccccc3C2)cc1 (stereo not given) | 1.2 | 94* | 0.1 | 0.2 | 81*
Cc1cc(N2CCN(c3ccccc3F)CC2)nc2cc(O)ccc12 | 1.3 | 57* | 0.4 | 2* | -104
NC(=O)c1cnn2c(C(F)(F)F)cc(-c3ccc(F)cc3)nc12 | 0.9 | -3 | 1 | 1.1 | -8
O=C(NC1CCSC1=O)c1cccc(C(=O)NC2CCSC2=O)c1 (stereo not given) | 1.3 | 6 | 0.9 | 0.9 | 5
CC(=O)Nc1ccc(S(=O)(=O)N2CCN(C(=O)CCC3CCCC3)CC2)cc1 | 1.1 | -3 | 1 | 0.9 | 12
CCN(CC)c1nc(-c2ccc(Cl)cc2)cc(C(F)(F)F)c1C#N | 1 | -5 | 1 | 0.9 | 14
c1csc(C(c2nnnn2C2CCCC2)N2CCOCC2)c1 (stereo not given) | 1.1 | -8 | 1.1 | 1.1 | -13
Cc1occc1C(=O)NNC(=O)C(c1ccccc1)c1ccccc1 | 1.6 | 20 | 0.8 | 0.6 | 41
N/C(=N\OS(=O)(=O)c1ccc(Br)cc1)c1ccncc1 | 0.8 | 38 | 0.6 | 0.4 | 58*
CC1=C(C#N)C2C(/C1=N/O)C2(C)C (stereo not given) | 1 | 24 | 0.8 | 0.8 | 20
O=C(CCC(=O)N(CC(=O)NC1CCCC1)Cc1ccc2c(c1)OCO2)Nc1ccccn1 | 1.4 | 39 | 0.6 | 0.1 | 89*
Cc1ccc(C)c(N(CC(=O)N/N=C/c2ccc(-c3ccc([N+](=O)[O-])cc3)o2)S(=O)(=O)c2ccccc2)c1 | 1.1 | 19 | 0.8 | 0.4 | 61*
CCCOC(=O)c1ccc(NC(=O)CCC(=O)OCC)cc1 | 0.9 | 64* | 0.4 | 0.4 | 59*
O=C(CSc1ncn[nH]1)Nc1ccccc1Sc1ccc(Cl)cc1 | 1.6 | 98* | 0 | 0.1 | 93*
COc1ccc(Br)c(C(=O)Nn2c(C)nc3ccccc3c2=O)c1 | 1 | -11 | 1.1 | 0.5 | 54*
COc1ccc(N2CCN(C(=O)c3ccc(NS(=O)(=O)c4ccc(F)cc4)cc3)CC2)cc1 | 1.6 | 24 | 0.8 | 0.1 | 91*
CC(=O)Nc1ccccc1Sc1ccccc1 | 0.9 | 79* | 0.2 | 0.8 | 20
O=C(NC1=NCCS1)c1ccc(Cl)c(S(=O)(=O)N2CCCCC2)c1 | 1.6 | 43 | 0.6 | 0.6 | 36
O=C(Nc1ccccc1Cl)N1CCN(c2ncccn2)CC1 | 0.9 | 85* | 0.1 | 0.9 | 7
Cc1nnc(NCCc2ccccc2)n(N)c1=O | 1.1 | -11 | 1.1 | 1.1 | -7
COCCSc1ccccc1C(=O)Nc1ccncc1 | 1.6 | 92* | 0.1 | 0.2 | 84*
COc1ccc(-c2nnn(CC(=O)N(CC(=O)NC3CCCC3)c3cccc(C)c3)n2)cc1OC | 1.5 | 36 | 0.6 | 0.6 | 42
CCCSc1nc(N)c(C#N)c(-c2ccc(C)cc2)c1C#N | 0.9 | 0 | 1 | 0.9 | 13
SMILES | PLAP activator | CYP2C19 inh | CYP2C19 activ | CYP2C9 act | CYP2C9 inh
Cc1c(C(=O)NCc2cccnc2)oc2ccccc12 | 1 | 64* | 0.4 | 0.8 | 20
COc1ccc(S(=O)(=O)O/N=C2\CCSc3ccc(C)cc32)cc1 | 0.8 | 56* | 0.4 | 0.8 | 15
Cc1ccccc1-n1c(SCc2c(C)noc2C)nnc1-c1ccncc1 | 1.4 | 78* | 0.2 | 0.5 | 51*
CCOC(=O)C1CN(S(=O)(=O)c2ccc(C)cc2)C1 | 0.9 | 24 | 0.8 | 1 | -3
O=C(N/N=C/c1c(Cl)cccc1Cl)c1ccc(F)cc1 | 0.8 | 28 | 0.7 | 1.1 | -10
Cc1nc2ccccc2c(=O)n1/N=C/c1ccncc1 | 0.9 | 76* | 0.2 | 0.7 | 27
